# Among all 130,000 compounds or so, about 1,900 (1.5%) were called active. Where a call stands in place of a potency, no number is given. Not shown: some 5% with an inconclusive outcome. The call rests on the fitted dose curve; in most records, active means well fitted cell-killing curve with a large enough effect; inconclusive means small, poorly fitted or top-dose-only effect; inactive means no such curve, though single readings can be large or run the other way. Only a selection was taken, and actives are over-represented in it overall.
# Assay: qHTS Screen for Compounds that Selectively Target Cancer Cells with p53 Mutations: Cytotoxicity of p53ts Cells at the Nonpermissive Temperature; further: nearly all actives have a fitted effect of over 55% in size
# Conditions: H1299-p53A138V viability at 39C, ATP luminescence, 24 h; series mostly up to 46.1 µM
# From the text: NIH Chemical Genomics Center [NCGC] NIH Molecular Libraries Screening Centers Network [MLSCN] MLSCN Grant: 1 X01 MH079844-01 Assay Submitter (PI): Dr. SUN, YI, University of Michigan NCGC Assay Overview: Synthetic Lethal Screen for Compounds to Kill Cancer Cells with p53 Mutation. Tumor suppressor gene p53 serves as a major cellular barrier against tumorigenesis. […] The goal of this screening is to identify small molecule probes that selectively kill cancer cells with mutations in p53. This screening was carried out using two lines of H1299 lung cancer cells. The H1299-p53 A138V line express a temperature sensitive p53 mutant (p53ts) in which the mutant p53 protein (A138V) is in the mutant confirmation when grown at 39C (the nonpermissive temperature) and in the wild type conformation when grown at 32C (the permissive temperature). A H1299-neo line (p53 null) grown at both 39C and 32C were used as counter-screens to filter out false positive associated with temperature shifting. The small molecular compounds that selectively target mutant p53-containing cancer cells were selected as candidate probes for further study. A cytotoxicity assay based on the measurement of ATP contents in cells was used in this screen. Concentration-responses of all the compounds in the library collection were determined in qHTS using the cell lines and temperature conditions as above.
# NCGC Assay Protocol Summary: Both the H1299-p53A138V and H1299-neo cell lines were provided by Dr.Yi Sun, a PI at the University Michigan. The cells were maintained and cultured at 37C. The resuspended frozen cells were used to plate the cells in the 1536-well assay plates at a density of 600 cells per well in 5 ul medium. The assay plates with the cells were incubated at 37C for 16 to 30 hours before the experiments. The library compounds in DMSO solution were added to the cells in assay plates and incubated 24 hours at 39C (for mutant p53 conformation) or 32C (for normal p53 conformation as control). An ATP_lite assay kit (PerkinElmer) was used to determine the cell viability. Tomaxifen (100uM) was used as the positive control for cell killing. Data were normalized to the controls for basal activity (DMSO only) and 100% killing (100uM tamoxifen). AC50 values were determined from concentration-response data modeled with the standard Hill equation. P53 assay protocol: 1. Reagent; 5 uL H1299-p53A138V or H1299-neo cell cells/well 2. Time; overnight; 37C incubation 3. Compounds; 23 nL; 5.9 nM to 46 uM 4. Controls; 23 nL; Tamoxifen 100 uM 5. Time; 24 hr; 39C incubation 6. Reagent; 3 uL; ATP_Lite reagent 7. Time; 20 min; Room Temperature 8. Detection; Luminescence; Viewlux plate reader Keywords: p53, synthetic lethal, cancer, cell viability, cytotoxicity, H1299 cell line, luminescence, MLSMR, MLSCN, NIH Roadmap, qHTS, NCGC
# Potency means the concentration at half of the fitted maximal effect.
row,SMILES,Potency
1,Cc1ccccc1CSCCNC(=O)C1CCN(S(=O)(=O)Cc2ccccc2)CC1,inactive
2,Cn1c(=NC(=O)CSCC(=O)N2CCOCC2)sc2ccccc21,inactive
3,Cc1ccc(Nc2ccc3cc(S(=O)(=O)N4CCCCC4)ccc3n2)cc1F,inactive
4,CCN(C(=O)Cn1cnc2sc(C)c(S(=O)(=O)N3CCN(c4ncccn4)CC3)c2c1=O)c1ccccc1F,inactive
5,Cn1c(=NC(=O)CSCC(=O)N2CCCCC2)sc2ccccc21,inactive
6,CCOc1ccc(OCC)c(NS(=O)(=O)c2ccc3[nH]c(=O)ccc3c2)c1,inactive
7,COc1ccc(C2C(C#N)=C(N)Oc3n[nH]c(C)c32)cc1CN1CCN(c2ccc(F)cc2)CC1 (stereo unspecified),inactive
8,O=C(c1cccc(Cl)c1)N1CCN(CCc2ccncc2)CC1,inactive
9,O=C(/C=C/c1cn(CC(O)CN2CCc3ccccc32)c2ccccc12)c1ccc(Br)cc1 (stereo unspecified),inactive
10,CN(C)c1ccc(-c2nc(NCCN3CCOCC3)c3ccccc3n2)cc1,12.6 µM (active)
11,CSc1nn(Cc2cccc(C)c2)c(N)c1S(=O)(=O)c1ccccc1,inactive
12,CC1(C)CC(=O)c2cc(OCC(=O)NCC3CCCO3)ccc2O1 (stereo unspecified),inactive
13,CCCc1nnc(NC(=O)CN2C(=O)c3ccccc3S2(=O)=O)s1,12.6 µM (active)
14,CCCCOc1ccc(Cn2c(=O)oc3ccc(C)cc32)cc1OC,inactive
15,CCOC(=O)c1ccccc1NS(=O)(=O)c1ccc(OC)cc1,inactive
16,CCCc1[nH]nc2c1C(c1ccc(Br)s1)C(C#N)=C(N)O2 (stereo unspecified),inactive
17,OCCN1CCN(CC/C=C2\c3ccccc3Sc3ccc(C(F)(F)F)cc32)CC1,15.8 µM (active)
18,COc1cccc(CNC(=O)CSc2c3c(nc4cc(Cl)ccc24)CCCC3)c1,inactive
19,O=C(Nc1nc2c(s1)CCCC2)c1ccccc1F,10 µM (active)
20,COc1ccc(OC)c(CCNC(=O)CCCn2c(=O)c3cccn3c3cccnc32)c1,inactive
21,Cc1ccc2cc3cc(C(=O)N4CCCCCC4)oc3nc2c1,15.8 µM (active)
22,Cc1cccc(N2CCN(c3ccc(C(=O)O)cc3NC(=O)c3ccccc3F)CC2C)c1 (stereo unspecified),inactive
23,CCC(=O)N1c2ccccc2CC1C(=O)N1CCN(c2ccccc2)CC1 (stereo unspecified),inactive
24,CCOc1ccc(NC(=O)c2ncoc2-c2ccco2)cc1,7.94 µM (active)
25,COc1cccc(C(=O)N(Cc2cccc(Cl)c2)Cc2ccco2)c1,inactive
26,O=C(CN1CCCCC1)N1c2ccccc2Sc2ccc(C(F)(F)F)cc21,inactive

row,SMILES,Potency
1,Cc1ccc(C)c2sc(NC(=O)c3ccc(S(=O)(=O)N4CCCC4)cc3)nc12,inactive
2,CCCCNc1ccc(-c2nc(-c3ccncc3)no2)cc1[N+](=O)[O-],inactive
3,COc1ccc(C2C(C(C)=O)=C(O)C(=O)N2Cc2cccnc2)cc1 (stereo unspecified),inactive
4,COc1ccccc1C(=O)Nc1c(C(=O)Nc2ccc(C)cc2)oc2ccccc12,inactive
5,Cc1ccn2c(Nc3ccc4c(c3)OCCO4)c(-c3ccc(C)s3)nc2c1,12.6 µM (active)
6,COc1ccc(Cn2c(C(=O)O)c(CNCCc3cccs3)c3ccc(OC)cc32)cc1,inactive
7,O=C(CSc1nccn1Cc1ccc(F)cc1)NCc1ccccc1,inactive
8,Fc1ccc2nc(N3CCCCC3)sc2c1,inactive
9,CCS(=O)(=O)N1CCc2cc(C(=O)NCc3ccc(C)cc3)ccc21,inactive
10,Cc1ccc(OCC(=O)Nc2ccc(-c3nnc(-c4ccco4)o3)cc2)cc1,inactive
11,CCc1ccc2oc(-c3ccc(N)cc3)nc2c1,10 µM (active)
12,Cc1ccccc1N1CC(c2nc3ccccc3[nH]2)CC1=O (stereo unspecified),inactive
13,CCOC(=O)Cc1ccc(NC(=O)Nc2c[nH]c(=O)[nH]c2=O)cc1,inactive
14,Cc1oc2ccc(O)c(CN3CCC(C)CC3)c2c1C(=O)Nc1ccccc1,inactive
15,Cc1cc(F)ccc1NS(=O)(=O)c1ccc(-n2cccn2)cc1,inactive
16,CC(C)c1ccc(NC(=O)c2ccc3c(O)c(S(=O)(=O)c4ccccc4)c(=O)[nH]c3c2)cc1,6.31 µM (active)
17,c1ccc(Nc2n[nH]nc2-c2ccccc2)cc1,inactive
18,Cc1cccc(OCCSc2nc3ccccc3n2CC(=O)N2CCCCC2)c1C,inactive
19,CCOc1ccccc1CNCc1c(C(=O)O)c(C)n(Cc2ccc(C)cc2)c1C,inactive
20,Cc1ccc(C(=O)Nc2ccc(OCc3cc(=O)n4c5c(sc4n3)CCCC5)cc2)cc1,inactive
21,CSc1nc(Nc2ccc(F)cc2)cc(-c2ccccc2)n1,12.6 µM (active)
22,Cc1ccc(N2CC(NC(=O)Cc3cccs3)CC2=O)cc1 (stereo unspecified),inactive
23,CCN(CC)c1cc(NC2CCCCC2)c2c3c(onc13)-c1ccccc1C2=O,inactive
24,Cc1cccc(-c2nc(SCC(=O)Nc3cc(C)on3)c3c(=O)n(C)c(=O)n(C)c3n2)c1,inactive
25,O=C(NCCCN1CCN(C2CCCCC2)CC1)Nc1ccccc1C(F)(F)F,inactive
26,Cn1c(-c2ccco2)nc2cc3ccccc3cc21,1.26 µM (active)

row,SMILES,Potency
1,CC1=C(C(=O)N2CCN(c3cccc(C(F)(F)F)c3)CC2)C2(CCCCC2)OC1=O,inactive
2,Cc1c(Cl)cccc1NC(=O)c1noc2c1CCCC2,inactive
3,CCC(=O)Oc1cccc(C(=O)Nc2ccc(-c3nnc(-c4ccco4)o3)cc2)c1,inactive
4,Cc1cccc(CSc2nc3ccncc3n2CC(=O)N(C)C2CCCCC2)c1,inactive
5,Cc1cc(C)c2c(n1)nn1c(N3CCOCC3)cc(C)nc21,inactive
6,O=C(Nc1cccc(NC(=O)c2ccco2)c1)c1cnccn1,inactive
7,Cc1ccc(Cl)cc1NC(=O)CSc1nc2ccccc2nc1Cc1ccccc1,inactive
8,Cc1cc(/C=N/n2cnnc2)c(C)n1-c1cccc(C(=O)O)c1,inactive
9,Cc1ccc(N2CCN(C(=O)CCc3c(C)nc4c(c3C)c(=O)n(C)c(=O)n4C)CC2)c(C)c1,inactive
10,COc1ccc(Nc2cc(C(=O)NCCCN(C)c3ccccc3)c3ccccc3n2)c(OC)c1,inactive
11,O=C(CN1C(=O)c2ccccc2S1(=O)=O)N1CCc2ccccc21,2 µM (active)
12,CCC(=O)N1c2ccc(S(=O)(=O)CCC(=O)N3CCN(c4ccccc4)CC3)cc2CC1C (stereo unspecified),inactive
13,O=C(Nc1cccnc1)c1ccc2c(c1)OCO2,inactive
14,Clc1ccccc1CSc1nncn2c1cc1occc12,inactive
15,CCCCN(CCCNC(=O)c1cc(Nc2ccccc2OC)nc2ccccc12)c1ccccc1,inactive
16,Cc1ccnc(NC(=O)c2ccc(NC(=O)c3ccco3)cc2)c1,inactive
17,Cc1ccccc1-c1nc(CS(=O)(=O)CC(=O)NC(C)c2ccccc2)c(C)o1 (stereo unspecified),inactive
18,Cc1ccc(NC(=O)c2ccc3[nH]c(C)cc(=O)c3c2)c(C)c1,inactive
19,COc1ccc(S(=O)(=O)c2c(Nc3ccc(C)cc3)sc(C(=O)c3ccc(C)cc3)c2N)cc1,inactive
20,CNC(=O)CN1C(=O)c2ccccc2S1(=O)=O,inactive
21,CCOc1cc(C(=O)Nc2ncccn2)cc(OCC)c1OCC,inactive
22,COc1ccccc1CNC(=O)CCCn1c(=O)c2ccccc2n(CC(=O)Nc2ccc(C)cc2Cl)c1=O,inactive
23,COc1cccc(-c2n[nH]c3c2C(c2cccc(O)c2)N(C)C3=O)c1 (stereo unspecified),inactive
24,Cc1ccccc1-c1nc(CS(=O)(=O)CC(=O)N2CCc3ccccc3C2)c(C)o1,inactive
25,Cc1oc2ccc(O)c(CN3CCOCC3)c2c1C(=O)Nc1cccc(Cl)c1C,inactive
26,c1ccc(-n2ncc3c2ncn2c(C4CCCCC4)nnc32)cc1,inactive

row,SMILES,Potency
1,CCOc1ccc(NC(=O)Nc2cc(C)on2)cc1,inactive
2,COc1ccc(C)cc1NC(=O)CCc1c(C)nn(-c2ccc(N3CCOCC3)nn2)c1C,inactive
3,O=C(Nc1ncccn1)c1cccs1,inactive
4,CCCCC(C(=O)OCC(=O)c1ccc(OC)cc1)N1C(=O)c2ccccc2C1=O (stereo unspecified),inactive
5,O=C(O)c1ccc(NC(=O)c2cccs2)cc1,inactive
6,O=C(CSc1ncc(-c2ccccc2)[nH]1)Nc1ccc(F)cc1F,inactive
7,CCCCS(=O)(=O)c1oc(-c2cccs2)nc1S(=O)(=O)c1ccccc1,3.16 µM (active)
8,COc1ccc2nc(Nc3nc4cc5c(cc4s3)OCCO5)sc2c1,inactive
9,CC1(C)N=C(SCc2ccccc2Cl)c2ccccc2N1,inactive
10,C=CCn1c(C)cc(C(=O)CN2C(=O)c3ccccc3C2=O)c1C,12.6 µM (active)
11,COc1ccc2oc(-c3ccc(C)c(NC(=O)c4sc5ccccc5c4Cl)c3)nc2c1,inactive
12,Cc1nc(-c2ccc(NC(=O)c3cccs3)cc2)cs1,2.51 µM (active)
13,COc1ccc(CCN(C)CCN2C(=O)c3ccccc3C2=O)cc1OC,inactive
14,CCCCN1C(=O)c2[nH]nc(-c3ccccc3O)c2C1c1cccc(OCc2ccccc2)c1 (stereo unspecified),25.1 µM (active)
15,CCOc1ccc(-c2cc3nc(C4CCN(C(=O)OC(C)(C)C)CC4)c(C(=O)Nc4cccc(CC)c4)cn3n2)cc1,inactive
16,Cc1nn2c(=O)cc(COC(=O)c3cccc(NC(=O)COc4ccccc4Cl)c3)nc2s1,12.6 µM (active)
17,CC(=O)N1CCCc2cc(S(=O)(=O)N3CCC(C(=O)NCc4ccc(F)cc4)CC3)ccc21,inactive
18,Cc1ccc(C)c(N2CCN(CCCNC(=O)Nc3ccc(Cl)cc3)CC2)c1,10 µM (active)
19,Cn1c(=O)c2c(-c3ccccc3Br)n(Cc3ccccc3)cc2n(C)c1=O,inactive
20,CCC(=O)NC(=Nc1nc2ccccc2s1)NC(=O)CC,10 µM (active)
21,Cc1cc(C)c(NC(=O)CSc2nc3ccncc3[nH]2)c(C)c1,inactive
22,CCOC(=O)C1=C(c2ccc(OC)cc2)C(=O)c2ccccc2C1=O,7.08 µM (active)
23,CCOc1ccc(C(=O)Nc2ccncc2)cc1,inactive

# — PubChem BioAssay AID902 (National Center for Advancing Translational Sciences (NCATS), 2007)
